Test [1] can be described thus: qHTS assay to identify small molecule antagonists of the glucocorticoid receptor (GR) signaling pathway - cell viability counter screen (AID 720693). Note: nearly all actives have a fitted effect of over 55% in size. In general terms: qHTS replaces the single test concentration by a dilution series.
A short description of test [2]: qHTS assay for identifying genotoxic compounds that show differential cytotoxicity against isogenic chicken DT40 cell lines with known DNA damage response pathways - wild type cell line (AID 743012). Note: nearly all actives have a fitted effect of over 60% in size. The method, boiled down:
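Viability of DNA repair-proficient chicken DT40 cells was assessed by CellTiter-Glo luminescence following 40 h compound exposure at 37 C/5% CO2.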

Test [3] is described as follows: qHTS assay for identifying genotoxic compounds that show differential cytotoxicity against isogenic chicken DT40 cell lines with known DNA damage response pathways - Rev3 mutant cell line (AID 743014). Note: nearly all actives have a fitted effect of over 55% in size.
A short description of test [4]: qHTS assay for identifying genotoxic compounds that show differential cytotoxicity against isogenic chicken DT40 cell lines with known DNA damage response pathways - Rad54/Ku70 mutant cell line (AID 743015). Note: nearly all actives have a fitted effect of over 60% in size.
The nature of test [5]: qHTS assay to identify small molecule antagonists of the androgen receptor (AR) signaling pathway - cell viability counter screen (AID 743033; note: nearly all actives have a fitted effect of over 45% in size).
Test [6] is described as follows: qHTS assay to identify small molecule antagonists of the androgen receptor (AR) signaling pathway using the MDA cell line - cell viability counter screen (AID 743041; note: nearly all actives have a fitted effect of over 45% in size). A digest of the protocol: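 Using the breast carcinoma line MDA-kb2 AR-luc, test chemicals were co-incubated with R1881 for 16 h; CellTiter-Fluor reagent, added at 15.5 h, provided a fluorescence measure of live cells.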

The nature of test [7]: qHTS assay to identify small molecule antagonists of the thyroid receptor (TR) signaling pathway (AID 743065). Note: series mostly up to about 70 µM; nearly all actives have a fitted effect of over 55% in size. The method, boiled down: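 Antagonism measured as loss of luciferase signal in GH3 cells stably carrying a TRE-luciferase reporter, co-treated with compound and T3 (1 nM final) for 23.5 h at 37 C. Viability was read in the same well by CellTiter-Fluor.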
The subject of test [8] is thyroid hormone receptor (rat, GH3 cells). As to the kind of experiment: qHTS assay to identify small molecule agonists of the thyroid receptor (TR) signaling pathway (AID 743066; calls by dose curve).
The nature of test [9]: qHTS assay to identify small molecule antagonists of the estrogen receptor alpha (ER-alpha) signaling pathway - cell viability counter screen (AID 743074; calls by dose curve; note: nearly all actives have a fitted effect of over 45% in size).
A short description of test [10]: qHTS assay to identify small molecule antagonists of the estrogen receptor alpha (ER-alpha) signaling pathway using the BG1 cell line - cell viability counter screen (AID 743081).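 Note: compound given together with 17beta-estradiol as the ER stimulus; series mostly up to about 70 µM; nearly all actives have a fitted effect of over 45% in size.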
The next test has as its target Aromatase (Homo sapiens) (UniProt P11511). The experiment in a line: qHTS assay to identify aromatase inhibitors (AID 743083). Note: series mostly up to about 70 µM; nearly all actives have a fitted effect of over 55% in size.
Test [11] in a line: qHTS assay to identify aromatase inhibitors - cell viability counter screen (AID 743084).
The nature of test [12]: qHTS assay to identify small molecule antagonists of the thyroid receptor (TR) signaling pathway - cell viability counter screen (AID 743064). Note: nearly all actives have a fitted effect of over 50% in size. A digest of the protocol: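 Counter screen for cytotoxicity: compound plus T3 (1 nM final) on GH3.TRE-Luc cells, 23.5 h at 37 °C, then fluorescence viability readout with CellTiter-Fluor.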
Test [13] addresses Estrogen receptor (Homo sapiens) (UniProt P03372). As to the kind of experiment: qHTS assay to identify small molecule antagonists of the estrogen receptor alpha (ER-alpha) signaling pathway (AID 743069; active = well fitted curve in the direction sought with a large enough effect in the signal ratio in the repeat runs, not every such curve was filed as active; the % refers to the signal ratio). A digest of the protocol: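 Fluorescence intensity from a beta-lactamase FRET substrate served as the read-out. Cells: HEK293 with stably integrated ER-alpha-UAS-bla reporter. Agonist 17beta-estradiol was co-added with compounds; incubation 18 hr at 37C, substrate 2 hr at room temperature.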

For test [14] the target is unchanged. As to the kind of experiment: qHTS assay to identify small molecule agonists of the estrogen receptor alpha (ER-alpha) signaling pathway (AID 743075; calls by dose curve; note: potency is the fitted concentration of half-maximal effect).
Test [15] has the same target. The experiment in a line: qHTS assay to identify small molecule agonists of the estrogen receptor alpha (ER-alpha) signaling pathway using the BG1 cell line (AID 743079). Note: nearly all actives have a fitted effect of over 20% in size. Note: potency is the fitted concentration of half-maximal effect.
The nature of test [16]: qHTS assay to identify small molecule antagonists of the estrogen receptor alpha (ER-alpha) signaling pathway using the BG1 cell line (AID 743080; calls by dose curve;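 note: BG1 cells stimulated with 17beta-estradiol alongside compound; series mostly up to about 70 µM; nearly all actives have a fitted effect of over 25% in size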). A digest of the protocol: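 After 5 days in phenol-red-free 10% charcoal-stripped FBS medium, BG1-Luc-4E2 cells were seeded, left 24 h at 37 C, co-treated with compounds and 17beta-estradiol for 21.5 h, then assayed for viability and luciferase.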

Test [17] has as its target Androgen receptor (Homo sapiens) (UniProt P10275). As to the kind of experiment: qHTS assay to identify small molecule agonists of the androgen receptor (AR) signaling pathway using the MDA cell line (AID 743040; note: nearly all actives have a fitted effect of over 20% in size). A digest of the protocol:
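Stable MMTV-luciferase reporter in MDA-kb2 cells; note the promoter carries GR as well as AR response elements. 16 h compound treatment, 37C, 0% CO2; ONE-Glo luminescence endpoint.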

For test [18] the target is unchanged. The experiment in a line: qHTS assay to identify small molecule antagonists of the androgen receptor (AR) signaling pathway (AID 743035; active = well fitted inhibition curve with a large enough effect in the signal ratio in the repeat runs, not every such curve was filed as active; the % refers to the signal ratio). A digest of the protocol: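 Reporter HEK293 cells were exposed to compounds and R1881 overnight (16 h, 37C); beta-lactamase activity was then quantified by FRET fluorescence.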
Test [19] has the same target. The experiment in a line: qHTS assay to identify small molecule agonists of the androgen receptor (AR) signaling pathway (AID 743036; active = well fitted activation curve with a large enough effect in the signal ratio in the repeat runs, with a control signal flat, not every such curve was filed as active; the % refers to the signal ratio). A digest of the protocol: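 In this Tox21 qHTS, 2,000 HEK293 AR-bla cells per well were incubated with compounds for 16 h at 37C and 5% CO2. Fluorescence intensity was recorded 2 h after adding LiveBLAzer B/G FRET substrate at room temperature.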

Structures are written as SMILES. Values without a mark were called inactive. Inconclusive results are not listed. Activity calls are given as the source filed them. Unless noted, calls come from the whole dose curve; as a rule, active = well fitted curve in the direction sought with a large enough effect in the repeat runs; inconclusive = weak or mixed curves; inactive = no such curve, though single readings can be large; an effect the other way counts as inactive or inconclusive.

Aromatase (Homo sapiens), sequence (P11511 whole entry, looked up): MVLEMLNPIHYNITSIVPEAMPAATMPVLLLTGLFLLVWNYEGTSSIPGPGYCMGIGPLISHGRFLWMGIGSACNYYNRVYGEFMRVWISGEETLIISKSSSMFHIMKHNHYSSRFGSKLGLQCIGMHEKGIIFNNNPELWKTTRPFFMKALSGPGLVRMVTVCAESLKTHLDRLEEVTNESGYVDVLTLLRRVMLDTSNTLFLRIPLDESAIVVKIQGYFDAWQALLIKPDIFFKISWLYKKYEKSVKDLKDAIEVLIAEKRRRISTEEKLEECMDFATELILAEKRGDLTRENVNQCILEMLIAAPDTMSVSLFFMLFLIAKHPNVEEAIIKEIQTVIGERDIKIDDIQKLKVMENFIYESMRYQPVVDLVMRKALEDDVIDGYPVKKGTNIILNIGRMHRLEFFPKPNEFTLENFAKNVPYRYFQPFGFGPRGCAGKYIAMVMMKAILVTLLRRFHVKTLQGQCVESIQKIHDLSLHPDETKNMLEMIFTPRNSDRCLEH
Estrogen receptor (Homo sapiens), sequence (P03372 whole entry, looked up): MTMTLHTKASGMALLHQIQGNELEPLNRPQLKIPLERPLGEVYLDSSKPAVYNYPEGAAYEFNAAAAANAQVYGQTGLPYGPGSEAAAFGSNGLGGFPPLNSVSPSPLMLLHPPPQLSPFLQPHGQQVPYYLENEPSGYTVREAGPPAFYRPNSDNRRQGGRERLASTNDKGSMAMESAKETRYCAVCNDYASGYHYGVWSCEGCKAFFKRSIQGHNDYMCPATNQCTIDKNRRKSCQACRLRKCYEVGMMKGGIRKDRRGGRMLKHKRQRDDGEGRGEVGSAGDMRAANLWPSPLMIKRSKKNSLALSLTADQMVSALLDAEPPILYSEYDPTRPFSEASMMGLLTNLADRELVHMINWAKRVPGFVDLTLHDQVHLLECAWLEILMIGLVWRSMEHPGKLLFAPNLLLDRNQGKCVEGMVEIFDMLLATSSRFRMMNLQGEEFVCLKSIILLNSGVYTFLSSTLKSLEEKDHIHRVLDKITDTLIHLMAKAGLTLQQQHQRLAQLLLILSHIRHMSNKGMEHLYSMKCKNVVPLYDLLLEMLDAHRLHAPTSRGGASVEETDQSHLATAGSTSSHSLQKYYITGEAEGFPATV
Androgen receptor (Homo sapiens), sequence (P10275 whole entry, looked up): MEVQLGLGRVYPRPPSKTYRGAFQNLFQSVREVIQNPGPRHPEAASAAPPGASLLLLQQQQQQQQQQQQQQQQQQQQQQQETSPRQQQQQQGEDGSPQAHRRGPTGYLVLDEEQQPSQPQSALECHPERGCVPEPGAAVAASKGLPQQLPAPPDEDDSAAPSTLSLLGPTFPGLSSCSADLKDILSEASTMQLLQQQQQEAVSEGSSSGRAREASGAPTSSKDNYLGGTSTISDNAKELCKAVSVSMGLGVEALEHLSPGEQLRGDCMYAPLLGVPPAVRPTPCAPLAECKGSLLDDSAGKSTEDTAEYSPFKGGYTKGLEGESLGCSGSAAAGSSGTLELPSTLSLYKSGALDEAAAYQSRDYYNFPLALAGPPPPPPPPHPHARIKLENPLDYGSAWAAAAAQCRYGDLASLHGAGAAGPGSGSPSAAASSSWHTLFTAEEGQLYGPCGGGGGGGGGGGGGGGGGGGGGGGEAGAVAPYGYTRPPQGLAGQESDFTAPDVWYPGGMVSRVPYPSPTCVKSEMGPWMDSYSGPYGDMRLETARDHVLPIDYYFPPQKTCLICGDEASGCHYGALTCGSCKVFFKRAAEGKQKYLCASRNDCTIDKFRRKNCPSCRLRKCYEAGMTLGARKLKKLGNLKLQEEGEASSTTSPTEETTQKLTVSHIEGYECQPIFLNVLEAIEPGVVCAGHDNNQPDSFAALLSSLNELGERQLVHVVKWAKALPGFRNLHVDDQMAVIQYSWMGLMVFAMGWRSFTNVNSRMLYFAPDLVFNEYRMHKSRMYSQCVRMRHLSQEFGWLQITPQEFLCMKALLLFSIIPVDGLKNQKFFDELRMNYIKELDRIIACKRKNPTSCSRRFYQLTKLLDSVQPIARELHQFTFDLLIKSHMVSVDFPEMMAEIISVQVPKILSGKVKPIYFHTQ

Turning to `C1CCC2=NCCCN2CC1`, the call (in [1]; in test [5]; in test [8]; in test [10]; in the test with Aromatase (Homo sapiens)) was inactive. Further, the Potency entry in test [2], in test [3], in test [4], in test [6], in test [7] and in [9] was “inactive” in each case. In addition, in test [11], the Potency result was “inactive”.
On to `NC(CCC(=O)O)C(=O)O` (centres undefined), for which the compound was called inactive (in [1]; in test [5]; in test [8]; in [10]; with Aromatase (Homo sapiens)). The Potency result in test [2], in test [3], in [4], in [6], in [12] and in [13] was “inactive” each time. For the same compound, the Potency result in [9], in test [14], in test [15], in test [16] and in [11] was “inactive” in each case.
For the compound `CC(C)COC(=O)c1ccc(N)cc1`, the result (in test [1]; in test [5]; in [10]; with Aromatase (Homo sapiens)) was inactive. Moreover, the Potency result in test [2], in test [3], in [4], in test [6], in test [13] and in [9] was “inactive” throughout. Also, in test [11], the Potency result was “inactive”. Also, the Potency in [14] was 26.8 µM [activator] (active); in [15], 26.6 µM (active).
For the compound `Cc1ccc(C(=O)c2ccc(CC(=O)O)n2C)cc1`, the compound was called inactive (in test [1]; in test [8]; in test [10]; with Aromatase (Homo sapiens)). Also, the Potency entry in test [2], in test [3], in test [4], in test [17], in test [6] and in test [12] was “inactive” in each case. In addition, the Potency result in [9], in test [14], in test [15] and in test [11] was “inactive” in each case.
As to `Clc1cc(Cl)c(Cl)nc1Cl`, the outcome (in test [1]; in [5]; in [8]; in test [10]; with Aromatase (Homo sapiens)) was inactive. The Potency result in [2], in test [3], in test [4], in test [6], in [12] and in test [7] was “inactive” in each case.
Consider `CC(COc1ccccc1)NN` (centres undefined), for which the compound was called inactive (in [1]; in test [5]; in [10]; with Aromatase (Homo sapiens)). The Potency result in test [2], in test [3], in test [4], in test [6], in [13] and in test [9] was “inactive” throughout. The Potency entry in test [14], in [15] and in [11] was “inactive” throughout.
With `Nc1ccccn1`, the result (in test [1]; in [5]; in [8]; in test [10]; with Aromatase (Homo sapiens)) was inactive. The Potency entry in test [2], in test [3], in test [4], in test [12], in test [7] and in test [9] was “inactive” each time. For the same compound, the Potency result in test [11] was “inactive”.
`CC(C(=O)O)c1cccc(Oc2ccccc2)c1` (centres undefined): the compound was classed as inactive (in test [1]; in [5]; in test [8]; in test [10]; with Aromatase (Homo sapiens)). The Potency result in [2], in [3], in [4], in test [6], in [12] and in test [9] was “inactive” in each case.
Turning to `Cc1ccnc(NS(=O)(=O)c2ccc(N)cc2)n1`, the call (in [1]; in test [5]; in test [10]; in the test with Aromatase (Homo sapiens)) was inactive. The Potency entry in [2], in test [3], in test [4], in test [6], in test [13] and in [9] was “inactive” in each case. Also, the Potency entry in test [14], in [15], in test [16] and in test [11] was “inactive” each time.
On to `C[N+](C)(C)CCCCCCCCCC[N+](C)(C)C`, for which the outcome in test [1], in test [5] and in [10] was inactive. The Potency result in test [2], in test [3], in test [4], in [6], in test [13] and in [9] was “inactive” in each case. The Potency entry in test [14], in test [15], in test [16] and in test [11] was “inactive” each time.
As for `CC1=C(C/C=C(\C)CCC[C@H](C)CCC[C@H](C)CCCC(C)C)C(=O)c2ccccc2C1=O`, the result (in [1]; in test [5]; in [8]; in test [10]; with Aromatase (Homo sapiens)) was inactive. Further, the Potency entry in [2], in [3], in test [4], in [6], in test [12] and in test [7] was “inactive” each time. Further, in [11], the Potency result was “inactive”.
As for `Cc1ccc(-c2ncc(Cl)cc2-c2ccc(S(C)(=O)=O)cc2)cn1`, the call (in test [1]; in test [5]; in test [19]; in test [8]; in [10]; with Aromatase (Homo sapiens)) was inactive. In addition, the Potency result in test [2], in test [4], in test [18], in [17], in test [6] and in test [12] was “inactive” each time. The Potency result in test [7], in [13], in test [9], in test [14], in test [15] and in test [11] was “inactive” each time.
Consider `C=CCCC(=O)O`, for which the compound was classed as inactive (in test [1]; in test [5]; in test [8]; in [10]; with Aromatase (Homo sapiens)). Also, the Potency entry in test [2], in test [4], in [6], in test [12], in [7] and in test [13] was “inactive” in each case. The Potency result in [9], in test [14], in [16] and in test [11] was “inactive” in each case.

Source of the values: PubChem BioAssay (Tox21).
